Results published in PubChem BioAssay AID493170 (National Center for Advancing Translational Sciences (NCATS), 2011).
Results filed as inconclusive are left out. Where a call stands in place of a potency, no number is given. Calls of active or inactive are those of the source. The call rests on the fitted dose curve; in most records, active means well fitted inhibition curve with a large enough effect; inconclusive means small, poorly fitted or top-dose-only effect, or effect the other way; inactive means flat fitted curve, though single readings scatter.

Molecular target: Ubiquitin carboxyl-terminal hydrolase 2 (Homo sapiens) (UniProt O75604)
Sequence (O75604 whole entry, looked up): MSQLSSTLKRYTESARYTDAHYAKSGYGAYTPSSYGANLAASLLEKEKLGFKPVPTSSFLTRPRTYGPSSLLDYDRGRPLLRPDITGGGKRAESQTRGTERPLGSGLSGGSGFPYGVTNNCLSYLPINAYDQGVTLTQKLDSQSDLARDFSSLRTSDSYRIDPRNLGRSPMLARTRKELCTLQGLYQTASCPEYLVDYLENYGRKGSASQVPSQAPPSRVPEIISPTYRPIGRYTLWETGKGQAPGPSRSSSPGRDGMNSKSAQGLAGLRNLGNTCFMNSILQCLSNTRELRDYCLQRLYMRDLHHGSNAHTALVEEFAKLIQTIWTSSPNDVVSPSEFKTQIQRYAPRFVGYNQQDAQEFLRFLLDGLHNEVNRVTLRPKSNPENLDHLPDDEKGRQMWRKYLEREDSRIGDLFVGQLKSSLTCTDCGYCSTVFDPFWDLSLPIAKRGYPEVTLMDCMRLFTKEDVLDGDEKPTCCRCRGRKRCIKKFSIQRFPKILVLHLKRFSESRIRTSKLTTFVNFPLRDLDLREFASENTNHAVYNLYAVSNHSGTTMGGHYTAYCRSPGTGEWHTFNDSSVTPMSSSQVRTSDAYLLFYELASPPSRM
Experiment: Ub-rhodamine 110 based assay for inhibitors Ubiquitin-specific Protease USP2a; further: nearly all actives have a fitted effect of over 50% in size
Settings: USP2a Ub-rhodamine110 cleavage, fluorescence; series mostly up to 38.3 µM
Method in brief: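 Kinetic fluorescence (485/531 nm) read each minute over 7 min after adding Ub-Rhod110 (150 nM final) to USP2a (5 nM final). The enzyme had 30 min RT exposure to compounds beforehand in Tris pH 8.0 buffer with CaCl2, CHAPS and beta-ME.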
Potency means the concentration at half of the fitted maximal effect.

| Structure (SMILES) | Potency |
| --- | --- |
| O=C(NCCCN1CCCC1=O)c1cccc(N2CCCC2=O)c1 | inactive |
| CC(C)CC(=O)Nc1cccc(-c2nc3ccccc3o2)c1 | inactive |
| Oc1ccc(/C=N/NC(=S)N/N=C/c2ccc(O)cc2)cc1 | inactive |
| CN(c1cccc(NC(=O)Nc2cccc(Cl)c2)c1)S(C)(=O)=O | inactive |
| O=C(CC1Oc2ccccc2NC1=O)NCc1ccc(Cl)cc1 (centres undefined) | inactive |
| O=[N+]([O-])c1ccc(Sc2nnnn2-c2ccccc2)c(Cl)c1 | inactive |
| CCCOc1ccc(-c2nc(C#N)c(N3CCN(CC)CC3)o2)cc1 | inactive |
| CCC1SC2=NC(C)=C(C(=O)OCCOC)C(c3ccc(C(=O)OC)cc3)N2C1=O (centres undefined) | inactive |
| COc1cc(C)c(S(=O)(=O)NCc2ccc3c(c2)OCO3)cc1C | inactive |
| Cc1cccn2c(=O)c3cc(C(=O)NCCN4CCOCC4)c(=N)n(CCN4CCOCC4)c3nc12 | inactive |
| Nc1ccccc1S(=O)(=O)NC1=NCCCCC1 | inactive |
| CCCc1cc(=O)oc2cc(C)c(CN3CCCC3)c(O)c12 | 10 µM (active) |
| CC(=O)N1c2c(cc(Br)cc2S(=O)(=O)NCc2cccnc2)CC1C (centres undefined) | inactive |
| O=C(Cc1ccc(S(=O)(=O)N2CCOCC2)s1)NCCC(c1ccccc1)c1ccccc1 | 10 µM (active) |
| COc1ccc(S(=O)(=O)N(C)CC(=O)Nc2cccc(C(C)=O)c2)cc1Cl | inactive |
| O=C(O)c1cccc(S(=O)(=O)NNc2ccccc2C(F)(F)F)c1 | inactive |
| CCC/C(O)=C1\C(=O)CC(C)(C)CC1=Nc1ccc(OC)cc1OC | inactive |
| O=C1c2ccccc2C(=O)N1CCCCn1c(=O)oc2ccccc21 | inactive |
| CC[C@]12c3[nH]c4cc(-c5ccco5)ccc4c3CCN1C(=O)[C@@H](CC(=O)NC/C=C(\C)CCC=C(C)C)C[C@@H]2C(=O)N1CCN(C(=O)C2CC2)CC1 | inactive |
| COc1ccc(CN(Cc2cc3cc(C)ccc3[nH]c2=O)C(=O)N(C)C)cc1 | inactive |

| Structure (SMILES) | Potency |
| --- | --- |
| Cc1cc(N=Nc2ccc(C)c(N=Nc3cc(C)c(N)cc3N)c2)c(N)cc1N | inactive |
| O=c1oc2ccccc2n1Cn1c(=O)oc2ccccc21 | inactive |
| Cc1ccc(C=Nc2ccccc2C(N)=O)cc1 | inactive |
| O=C(COc1ccccc1)N1CCN(C(=O)Cc2ccccc2)CC1 | inactive |
| Cc1ccc(C(=O)N(c2c(C)n(C)n(-c3ccccc3)c2=O)C(C)C)cc1 | inactive |
| C#CCOCCOCCOCCNc1nc(N2CCN(C(=O)CCCCCCCCCCNC(=O)Cn3cc(CCCCCN)nn3)CC2)nc(N2CCN(C(=O)CCCCCCCCCCNC(=O)[C@H]([C@@H](C)CC)n3cc(CCCCCN)nn3)CC2)n1 | inactive |
| Cc1cc(C)n2nc(S(=O)(=O)NCCc3ccccc3)nc2n1 | inactive |
| Cc1ccc2c(c1)c1c3n2CCN(C(=O)Cn2c(-c4ccccc4)noc2=O)C3CCC1 (centres undefined) | inactive |
| COC(=O)CCC(=O)Nc1sc2c(c1C#N)CCCC2 | inactive |
| Cc1cc(C)c2c(N=CN(C)C)c(C(=O)N3CCN(c4ncccn4)CC3)sc2n1 | inactive |
| O=S(=O)(c1cc(Cl)ccc1Cl)N1CCNCC1 | inactive |
| O=C(Nn1c(SCc2ccc([N+](=O)[O-])cc2)nc2ccccc2c1=O)c1ccc(F)cc1 | 10 µM (active) |
| C/C(Cn1nnc2ccccc21)=N\OC(=O)c1ccccc1C | inactive |
| C#CCOCCOCCOCCNc1nc(N2CCN(C(=O)CCCCCCCCCCNC(=O)[C@@H](CCC(=O)O)n3cc(CCCCCN)nn3)CC2)nc(N2CCN(C(=O)CCCCCCCCCCNC(=O)[C@H](CCCCN)n3cc(C[C@@H](C)CC)nn3)CC2)n1 | inactive |
| O=C(O)C(Cc1ccccc1)N1C(=O)/C(=C/C=C/c2ccco2)SC1=S (centres undefined) | 11.2 µM (active) |
| O=C(O[C@@H]1OC2COC(=O)c3cc(O)c(O)c(O)c3-c3c(cc(O)c(O)c3O)C(=O)O[C@@H]([C@H]1O)[C@@H]2O)c1cc(O)c(O)c(O)c1 | 3.16 µM (active) |
| CN1CCN(CCC(=O)N/N=C/c2cc([N+](=O)[O-])ccc2O)CC1 | inactive |
| N#Cc1c(NC(=O)CSc2ncnc3sccc23)oc(-c2ccco2)c1-c1ccco1 | 3.98 µM (active) |
| COc1ccc(Cl)cc1S(=O)(=O)Nc1cccc(C(=O)O)c1 | inactive |
